# Laboratory results published in PubChem BioAssay AID504832 (National Center for Advancing Translational Sciences (NCATS), 2011).
# About 18,000 (5.8%) of roughly 310,000 compounds were called active. Entries that show only a call come without a potency. Roughly 22% stayed inconclusive and do not appear here. The sample holds actives, similar compounds and a random draw of the others, so the mix is not that of the screen. A number with no mark means an inactive call. Calls come from the whole dose curve; as a rule, active = well fitted inhibition curve with a large enough effect; inconclusive = small, poorly fitted or top-dose-only effect, or another doubt; inactive = no such curve, though single readings can be large or run the other way.
# Assay: Primary qHTS for delayed death inhibitors of the malarial parasite plastid, 48 hour incubation
# Conditions: P. falciparum luciferase growth in erythrocytes; series mostly up to 28.7 µM
# Outline: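 Compounds are pin-transferred into medium, infected erythrocytes (2% hematocrit, 0.1% parasitemia final) are added, and plates sit one parasite generation at 37 C in 5% CO2. Detection reagent is then added and luminescence measured.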
# Potency is the fitted concentration of half-maximal effect.
SMILES,Potency,"activity change, negative = inhibition"
Cc1noc(C)c1CCC(=O)N1CCCC(CO)(Cc2ccccc2)C1 (centres undefined),inactive,–
O=C(COc1coc(CN2CCN(c3ccccc3)CC2)cc1=O)N1CCc2ccccc21,inactive,–
Cc1ccc(C)c(OCCC(=O)OCC(=O)NC(=O)NCc2ccccc2)c1,inactive,–
CCC(C(=O)N1CCN(S(=O)(=O)c2sc(C(=O)O)c(C)c2C(=O)O)CC1)c1ccccc1 (centres undefined),inactive,–
O=C(c1cc(-c2ccco2)nc2ccccc12)N(Cc1nnc(-c2ccc(Cl)cc2)o1)C1CC1,4.15 µM (active),–
Cc1ccc(C(=O)CSc2nnc(Cn3nnc4ccccc43)n2C)cc1,inactive,–
COc1ccc(C)cc1NC(=O)NCCCCc1ccccc1,14.7 µM (active),–
COc1ccc(S(=O)(=O)N2CCN(C(C)C(=O)Nc3ccc(C(C)C)cc3)CC2)cc1 (centres undefined),10.4 µM (active),–
O=C(N/N=C/c1c[nH]c2ccccc12)c1ccccc1O,inactive,–
Cc1nc(C)c(-c2nnc(-c3cccc(S(=O)(=O)N(C)C)c3)o2)cc1C(=O)NN,inactive,–
COc1ccc(CCNCc2c(-c3ccccc3)n(C)c3ccccc23)cc1,11.7 µM (active),–
S=C(Nc1ccc(Br)cc1)NC1CCN(Cc2ccccc2)CC1,11.7 µM (active),–
CN(C)/C=C/C(=O)c1ccccc1F,inactive,–
Cc1ccc(C(=O)NCCN2CCOCC2)cc1C,inactive,–
COC(=O)c1ccc(NC(=O)CSc2nncn2-c2cccnc2)cc1,inactive,–
CC(=O)N1CCN(CC(=O)Nc2ccc(C)c(F)c2)CC1,–,-12.4% [at 0.00184 µM]
CN(C)/N=C/c1cn(-c2ccccc2)nc1-c1cccnc1,inactive,–
COc1ccc(-c2cn(-c3ccc(C)cc3)c(=O)n2CC(=O)Nc2ccc(OC)c(OC)c2)cc1,14.7 µM (active),–
CCOc1ccc(S(=O)(=O)N2CCN(C(=S)NCC3CCCO3)CC2)cc1 (centres undefined),5.22 µM (active),–
O=C(c1ccc(Cl)s1)N(Cc1nnc(-c2ccccc2Cl)o1)C1CC1,inactive,–
CCOc1ccc2cc(C#N)c(SCC(=O)OC)nc2c1,inactive,–
Cc1c(C(=O)N2CCN(c3ccc(F)cc3)CC2)oc2c1C(=O)CCC2,inactive,–
CCC(C)(C)NC(=O)C(c1cccn1C)N(Cc1ccc(C)cc1)C(=O)Cn1nnc2ccccc21 (centres undefined),inactive,–
COc1ccc(NC(=S)NCc2cccs2)c(OC)c1,inactive,–
COc1ccc(C2C(C(=O)Nc3ccccc3OC)=C(C)Nc3nnnn32)c(OC)c1 (centres undefined),inactive,–
CC1CCCCN1C(=S)NCc1ccccc1 (centres undefined),inactive,–

SMILES,Potency,"activity change, negative = inhibition"
O=C(CN(C(=O)CCC(=O)Nc1nccs1)c1ccc(F)cc1)NCc1ccc2c(c1)OCO2,inactive,–
CC(C)(C)c1ccc(C(=O)N2CCC(C(=O)N3CCCCC3)CC2)cc1,inactive,–
CC1CCc2sc(C(=O)NCC(c3ccco3)N3CCCCC3)cc2C1 (centres undefined),7.38 µM (active),–
CCOC(=O)Cn1c(SC)nc2sc3c(c2c1=O)CC(C)(C)OC3,inactive,–
COc1ccc(Cl)cc1C(=O)OCC(=O)NCc1cccs1,inactive,–
CCN(CC(=O)NCCCN1CCOCC1)S(=O)(=O)c1cc(Cl)ccc1Cl,inactive,–
CCN(C(=O)CN1C(=O)/C(=C/c2ccc(F)cc2)SC1=S)C1CCS(=O)(=O)C1 (centres undefined),inactive,–
Cc1ccc(S(=O)(=O)N2CCN(C(=O)CSc3cc(C)ccc3C)CC2)c(C)c1,inactive,–
Cc1ccc(S(=O)(=O)N2CCC(N3CCCCCC3)CC2)cc1,inactive,–
O=C(Nc1ccc(-c2cscn2)cc1)C1CCCN(Cc2ccc(CO)o2)C1 (centres undefined),inactive,–
Cc1cc(CNC(=O)c2cccc([N+](=O)[O-])c2)c2ccccc2n1,inactive,–
Cc1nc(CN(C)C(=O)CC2C(=O)NCCN2Cc2ccc(F)cc2)cs1 (centres undefined),inactive,–
COc1ccc(S(=O)(=O)NCCOc2ccccc2)cc1F,inactive,–
COc1ccc2c(C)c(CCC(=O)NC3CC3)c(=O)oc2c1C,inactive,–
Cc1ccc(Nc2ncnc3c2cnn3C)c(C)c1,inactive,–
NS(=O)(=O)c1ccc(CCNc2nc(C(F)(F)F)nc3ccccc23)cc1,inactive,–
O=S(=O)(c1ccc(SCc2ccccc2)nc1)N1CCCCCC1,inactive,–
COc1ccccc1C(=O)COC(=O)CSCC(=O)Nc1cc(C)on1,inactive,–
COc1ccc(-c2nn(-c3ccccc3)cc2C(=O)Nc2nc(CC(C)=O)ns2)cc1,inactive,–
CCN(CC(=O)Nc1ccc2c(c1)OCO2)S(=O)(=O)c1ccccc1,inactive,–
O=C(O)C1CSC(c2cccnc2)N1 (centres undefined),inactive,–
O=C(CNC(=O)c1cccnc1)N/N=C/c1cccnc1,–,2.56% [at 0.00184 µM]
Cc1cccc(C)c1NC(=O)COC(=O)c1ccccc1O,inactive,–
Cc1ccc(Oc2nc(-c3ccccn3)nc3ccccc23)cc1,1.47 µM (active),–
COC(=O)C1CCCCN1C(=O)c1ccc(OC2CCN(C(C)=O)CC2)c(OC)c1 (centres undefined),inactive,–
O=S(=O)(Nc1cccc(-n2cnnn2)c1)c1cnc(Cl)c(Cl)c1,inactive,–

SMILES,Potency,"activity change, negative = inhibition"
C=CCn1cc(C(=O)NCc2ccc(Cl)cc2)c(=O)c2cc(S(=O)(=O)N(CC)CC)ccc21,11.7 µM (active),–
C[N+](C)(CCCCCC[N+](C)(C)CCCN1C(=O)c2cccc3cccc(c23)C1=O)CCCN1C(=O)c2cccc3cccc(c23)C1=O,0.329 µM (active),–
Cc1ccsc1-c1cc(C(=O)O)c2c(ccc3ccccc32)n1,inactive,–
CS(=O)(=O)c1ccc(Cl)c(NC(=O)COC(=O)c2ncc(Cl)c(Cl)c2Cl)c1,inactive,–
CC(O)COc1ccccc1 (centres undefined),inactive,–
Cc1c(NS(=O)(=O)c2cc(C(=O)NCCc3ccc(F)cc3)cc(Cl)c2Cl)c(=O)n(-c2ccccc2)n1C,inactive,–
CNC(=O)COC(=O)c1cc(-c2ccc(OC)cc2)nc2ccccc12,inactive,–
COc1ccc(N(CC(=O)N2CCOCC2)S(=O)(=O)c2ccccc2)cc1Cl,inactive,–
Cc1ccc(S(=O)(=O)NCCC(=O)NC2CCN(Cc3ccccc3)CC2)cc1,inactive,–
CCCn1nc(C(=O)Nc2ccc3nc(C)sc3c2)c2ccccc2c1=O,inactive,–
COc1ccc(NC(=O)CC2SC(N3CCCCC3)=NC2=O)cc1OC (centres undefined),inactive,–
CN1CCN(C(=O)c2ccccc2NC(=O)COc2ccccc2Cl)CC1,inactive,–
CCN1CCN(C(c2cccnc2)c2cc(Cl)c3cccnc3c2O)CC1 (centres undefined),4.15 µM (active),–
Cc1nn(CC(=O)NCCc2ccccc2)c(=O)c2cc3occc3n12,inactive,–
c1ccc(-c2cn3c(n2)CCc2ccc4cccnc4c2-3)cc1,10.4 µM (active),–
CC(C)C(=O)NC(NC(=S)NC1CCS(=O)(=O)C1)C(Cl)(Cl)Cl (centres undefined),7.38 µM (active),–
CC(C)(CNCC(O)c1ccccc1)N1CCOCC1 (centres undefined),inactive,–
COc1cc(C(=O)N2CCN(C3CCC(C)CC3)CC2)cc(OC)c1OC (centres undefined),inactive,–
COc1cccc(NC(=O)CN2CCN(CC(=O)Nc3ccccc3Cl)CC2)c1,inactive,–
Cn1cc[n+](C)c1COc1ccc(C=O)cc1,inactive,–
CCOC(=O)c1cccc(NC(=O)C2CCN(c3ncnc4c3nc3n4CCCCC3)CC2)c1,inactive,–
Cc1cccn2c(=O)c(/C=C(\C#N)S(=O)(=O)c3ccc(Cl)cc3)c(N3CCC(C(N)=O)CC3)nc12,inactive,–
CC(CCc1ccccc1)NC(=O)c1cnc(Cl)c(Cl)c1 (centres undefined),inactive,–
Cc1ccccc1-n1cc(CNC(=O)C2CCC(=O)N(C3CC3)C2)cn1 (centres undefined),inactive,–
Cc1ccc(C(=O)Nc2ccn(C)n2)cc1,inactive,–
CC(C)OP(=O)(OC(C)C)C(Nc1ccccc1)c1cccc([N+](=O)[O-])c1 (centres undefined),inactive,–

SMILES,Potency,"activity change, negative = inhibition"
CCCCOc1ccc(N(CC(=O)NCC2CCCO2)C(=O)CCC(=O)Nc2cc(C)ccn2)cc1 (centres undefined),9.28 µM (active),–
CCc1cc2c(=O)n(-c3ccccc3)c(SCC(=O)O)nc2s1,inactive,–
CCC(=O)Nc1ccc(Nc2nc(Cl)nc(Nc3ccc(NC(=O)CC)cc3)n2)cc1,inactive,–
COc1cc(NS(=O)(=O)c2ccc3ccccc3c2)c2ncccc2c1,4.15 µM (active),–
CCOC(CNC(=O)C1CCN(S(=O)(=O)c2ccc3nc4c(c(C(=O)O)c3c2)CC(C)CC4)CC1)OCC (centres undefined),inactive,–
Cn1c(SCC(=O)Nc2ccc(N3CCOCC3)cc2)nnc1C(F)(F)F,inactive,–
COc1ccc(C(=O)NCCn2nc(C)cc2C)cc1OC1CCN(C(C)=O)CC1,inactive,–
COc1ccc(/C=C/C2=CC(C)(C)NC(=S)N2)c(OC)c1,10.4 µM (active),–
NNC(=O)c1ccc(Cl)cc1Cl,inactive,–
CC(C)c1ccc(-c2noc(C3CCCN(S(C)(=O)=O)C3)n2)cc1 (centres undefined),inactive,–
O=C(Cc1ccccc1Cl)N1CCN(c2ccccn2)CC1,inactive,–
CCc1ccc(C(=O)COC(=O)c2ccco2)cc1,inactive,–
O=C(Nc1ccccc1N1CCN(C(=O)c2ccccc2)CC1)c1ccco1,inactive,–
COc1ccc(-n2c(-c3ccccc3)nc3ccccc3c2=O)cc1,inactive,–
COc1ccccc1CCNS(=O)(=O)c1cn(C)nc1C,inactive,–
CCc1ccc(-c2cc3c(=O)n(CC(=O)NCCCN4CCN(Cc5ccccc5)CC4)nc(C)n3n2)cc1,inactive,–
O=C(Cn1cnc2ccccc2c1=O)Nc1cccc(S(=O)(=O)N2CCCCC2)c1,inactive,–
O=C(CSc1ccc(-c2ccc(Br)cc2)nn1)NCC1CCCO1 (centres undefined),inactive,–
COc1ccccc1CN(C)C(=O)c1cc2ccccc2o1,inactive,–
COc1ccc(/C=C/C(=O)Nc2ccc3c(c2)OCCO3)cc1OC,inactive,–
O=C(NCc1ccc(Cl)c(Cl)c1)c1cccnc1,inactive,–
O=C(CCCCn1c(=O)[nH]c2ccccc2c1=O)NCc1ccc2c(c1)OCO2,inactive,–
O=C(Cc1ccccc1)NNC(=O)C1CCN(c2ncccn2)CC1,inactive,–
CC(C)Oc1ccc(CCC(=O)NNC(=S)NCc2ccccc2)cc1,1.65 µM (active),–
COCCN1C(=O)N[C@@H](c2ccccc2)C(C(=O)OC)=C1C,inactive,–
CCCCC(CC)CNCc1cccn1CCN1CCOCC1 (centres undefined),11.7 µM (active),–
